Assay outcomes deposited in PubChem BioAssay by several laboratories.
Mtb FBA inh: Mtb fructose-bisphosphate aldolase inhibition; P9WQA3; purified M. tuberculosis FBA, fluorescence read-out; inhibition, % at 1 µM; actives 2.3% (n = 360,000); AID 588726; in the data active = inhibition above about 27%;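 also: 0% = vehicle and 100% = reference inhibitor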
Target sequence (P9WQA3 whole entry, looked up): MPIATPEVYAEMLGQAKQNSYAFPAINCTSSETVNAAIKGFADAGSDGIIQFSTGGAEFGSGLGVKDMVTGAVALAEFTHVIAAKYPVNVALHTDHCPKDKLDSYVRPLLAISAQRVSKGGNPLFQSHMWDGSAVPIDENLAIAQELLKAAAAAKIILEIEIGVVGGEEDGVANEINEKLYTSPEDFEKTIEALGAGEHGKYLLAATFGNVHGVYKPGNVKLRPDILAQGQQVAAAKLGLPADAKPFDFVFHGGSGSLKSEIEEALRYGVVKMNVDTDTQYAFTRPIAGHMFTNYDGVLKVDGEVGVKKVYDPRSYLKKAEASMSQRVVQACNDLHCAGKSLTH
PrPC TRFRET: cell surface PrPC inhibition, primary TR-FRET screen; TR-FRET read-out; inhibition, % at 13.8 µM; actives 0.43% (n = 370,000); AID 720596; in the data active = inhibition above about 24%; also: 0% = median of the test wells and 100% = reference compound wells
BH1578 lux ind: induces V. cholerae light production without autoinducers; activation, % at 18.7 µM; actives 0.16% (n = 350,000); V. cholerae BH1578 lux reporter, luminescence, 6 h; in the data active = activation mostly above about 9.7%, no sharp cut-off
3CLpro inhibitor: SARS-CoV 3CLpro protease inhibition; P0C6X7; recombinant SARS-CoV 3CLpro, quenched FRET peptide cleavage; inhibition, % at 6 µM; actives 0.14% (n = 290,000); AID 1706; in the data active = inhibition above about 12%
GDH-TPI inh: GDH-TPI coupled enzyme inhibition counter-screen. GDH-TPI coupled enzyme counterscreen, NADH absorbance. inhibition, % at 4.8 µM. actives 1.2% (n = 360,000); in the data active = inhibition above about 30%;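 also: 0% = DMSO wells and 100% = wells lacking the enzyme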
The depositor's hits bear a star; i = inactive; x = no result given; + = active, no number. This is a sample that favours compounds with a hit; in the whole collection about 3.9% have one here.

SMILES	Mtb FBA inh	PrPC TRFRET	BH1578 lux ind	3CLpro inhibitor	GDH-TPI inh
C=CS(=O)(=O)N(Cc1ccc(F)cc1)C(=C)C(=O)OC	x	53.3*	x	x	x
CNC(=O)N(O)C1N(/N=C/c2c(F)cccc2Cl)C(=S)SC1(C)C (stereo not drawn)	-0.4	9.6	-0.6	3.8	11.4
CS(=O)(=O)c1ccccc1-c1nnc(NC(=O)c2cccc(N3C(=O)CCC3=O)c2)o1	2.5	-2.3	i	x	13.5
CCCCNC(=O)c1ccc(NC(C)=O)c(Cl)c1	1.7	7.0	-0.3	9.2	0.6
CN(CCCNC(=O)c1ccccc1F)CCCNC(=O)c1ccccc1F	0.1	-6.8	i	1.8	6.5
C=CCNC(=O)/C(=C\C=C\c1ccccc1)NC(=O)c1ccc(OCCCC)cc1	3.2	6.5	1.1	4.8	35.3*
COc1ccccc1CNC(=O)COc1cc2c(c3oc(=O)cc(C)c13)CCC(C)(C)O2	188.8*	1.4	-0.1	-0.2	5.6
CN1CC(C(=O)O)Cc2c1ccc1ccccc21 (stereo not drawn)	102.3*	-17.7	0.6	-0.2	6.2
O=C(c1ccco1)N1CCN(C(=O)c2cc3c(s2)-c2ccccc2OC3)CC1	112.5*	-1.0	-0.2	-3.7	15.0
O=C(COC(=O)C1CCC(=O)N1)Nc1ccccc1Br (stereo not drawn)	1.2	-8.9	i	-4.2	31.6*
CCCCOCCCNC(=O)C[C@@H]1C[C@@]2(C(=O)OC)CCCCC=C2N(Cc2ccccc2)C1=O	x	0.2	x	x	x
COc1cc(C2C(C(C)=O)=C(O)C(=O)N2Cc2ccccc2)ccc1O (stereo not drawn)	2.0	-4.2	i	-0.2	8.2
Cc1ccc(C(=O)c2ccccc2C(=O)Nc2ccccc2)cc1	-1.1	-4.2	-0.8	x	2.7
C/C(=N\Nc1ccc(Cl)c(C(=O)O)c1)c1cccc([N+](=O)[O-])c1	-5.3	-5.8	-3.7	-0.6	41.6*
Cc1cc(Cl)ccc1OCC(=O)NNC(=O)C1CSC2(C)CCC(=O)N12 (stereo not drawn)	0.3	2.0	i	x	-6.7
O=C(O)CCn1cc(C2CC(c3ccccc3)=NN2c2ccccc2)c(-c2ccccc2)n1 (stereo not drawn)	+	1.1	-0.2	9.7	9.4
CN(C)c1ccc(C(=O)c2ccc(N(C)C)cc2)cc1	1.6	7.3	-0.5	2.5	40.5*
CC(C)[C@H]1COc2c3ccccc3nn21	x	5.3	x	x	x
Cc1ccc2sc(-c3ccc(NC(=O)/C=C\C(=O)O)cc3)nc2c1	+	3.0	-0.3	-2.0	22.0
Cn1ccc2c(-c3ccc(C(=O)O)cc3)cc3c(c21)C1CCC3C1 (stereo not drawn)	+	-14.6	x	x	x
O=C(CSc1ccc([N+](=O)[O-])cn1)Nc1nccs1	-3.5	-4.6	-0.5	-2.3	34.5*
N#Cc1nc(-c2ccc(OCc3ccccc3)cc2)oc1NCCCn1ccnc1	7.0	0.4	i	0.1	-0.5
CCCCN(C)c1c(C)nc2ccc(C(=O)Nc3ccc(OC)c(OC)c3)cn12	-1.6	0.2	0.3	x	12.0
COc1ccc(Cl)cc1-n1c(N)c(C(N)=O)sc1=S	0.7	x	i	2.8	37.1*
Cc1cc(/C(O)=C2\C(=O)C(=O)N(CCN(C)C)C2c2ccncc2)ccc1OCc1ccccc1 (stereo not drawn)	0.7	-3.8	-0.3	-4.8	7.9
SMILES	Mtb FBA inh	PrPC TRFRET	BH1578 lux ind	3CLpro inhibitor	GDH-TPI inh
CC(=O)Nc1c(Cl)cnn(-c2ccccc2)c1=O	1.4	1.2	i	x	43.5*
C=CCn1c(O)c(N=NC(=O)C(O)c2ccccc2)c2ccccc21 (stereo not drawn)	3.0	-32.6	-0.9	0.3	38.8*
NC(N)=NS(=O)(=O)c1ccc(NC(=S)NC(=O)/C=C/c2ccco2)cc1	-4.8	-7.4	-0.6	0.9	56.8*
Cc1csc(NC(=O)CSc2nc3ccccc3s2)n1	1.7	-1.2	i	-0.1	14.4
O=C(/C=C/c1ccco1)Oc1cc(Br)cc(/C=N/NC(=O)c2ccccc2O)c1	2.7	2.6	-0.2	3.9	43.2*
NC(=O)c1ccc(N=Cc2c(O)n(Cc3ccco3)c(=O)[nH]c2=O)cc1	-0.6	4.2	-0.7	-0.3	36.1*
CCC1(C)Cc2nc(Cl)c(C#N)cc2CO1 (stereo not drawn)	2.8	5.3	i	2.2	0.8
COCCNc1oc(/C=C/c2ccc(F)cc2)nc1S(=O)(=O)c1ccccc1	19.3	1.1	-0.2	0.3	17.3
CN(CC(=O)Nc1ccc(F)cc1)C(=O)CCc1ccccc1	-2.4	1.1	-0.5	1.0	0.4
